# RORgamma inh: blocks mouse ROR gamma transcriptional activity | P51450 | Drosophila S2 Gal4-RORgamma UAS-luciferase reporter, 20 h | Potency, µM (series often up to 53.6 µM), without a hit: at the highest dose activity change, negative = inhibition, hits mostly inhibitors | 5.4% of 310,000 active | AID 2551; also: nearly all actives have a fitted effect of over 60% in size
#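 Read-out: Photinus luciferase luminescence; inhibitors lower reporter signal. Insect Schneider cells with Gal4-ROR gamma fusion under metallothionein promoter, UAS reporter; 700 uM final copper sulfate induction, 20 hr, ambient temperature.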
# ELG1 repair inh: blocks ELG1-dependent DNA repair in HEK293T cells; HEK293T ELG1-luciferase reporter, luminescence, 16 h; DNA damage induced by 5-fluorouridine; Potency, µM (series often up to 46.1 µM), inactives show top-dose activity change, negative = inhibition, most hits filed as inhibitors; 2.3% of 330,000 active; AID 504467; also: nearly all actives have a fitted effect of over 55% in size
#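 In this reporter screen, reduction of luminescence relative to DMSO vehicle indicated activity. Compounds and 5-fluorouridine were added together to 2,000 cells per well, incubated for 16 hr at 37 °C, then developed with ONE-Glo.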
# DT40 TDP1 no CPT: qHTS for Inhibitors of human tyrosyl-DNA phosphodiesterase 1 (TDP1): qHTS in cells in absence of CPT; DT40 Tdp1-/- hTDP1 cells, no CPT, ATP luminescence, 48 h; Potency, µM (doses to about 46.2 µM), for inactives: at the top dose activity change, negative = growth inhibition, hits mostly inhibitors; 15% of 420,000 active; also: nearly all actives have a fitted effect of over 55% in size
#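 Compound effects on proliferation are scored in DT40 Tdp1-/-;hTDP1 cells in the absence of CPT. ATP levels (CellTiter-Glo luminescence) are recorded after a ≥48 hr, 37 °C incubation.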
# 12-LOX inh: inhibitors of human 12S-lipoxygenase ALOX12; P18054; 1.1% of 580,000 active; purified 12hLO, xylenol orange hydroperoxide absorbance; Potency, µM (top dose mostly 108 µM), inactives show at the top dose activity change, negative = inhibition, most hits filed as inhibitors
# Target sequence (P18054 whole entry, looked up): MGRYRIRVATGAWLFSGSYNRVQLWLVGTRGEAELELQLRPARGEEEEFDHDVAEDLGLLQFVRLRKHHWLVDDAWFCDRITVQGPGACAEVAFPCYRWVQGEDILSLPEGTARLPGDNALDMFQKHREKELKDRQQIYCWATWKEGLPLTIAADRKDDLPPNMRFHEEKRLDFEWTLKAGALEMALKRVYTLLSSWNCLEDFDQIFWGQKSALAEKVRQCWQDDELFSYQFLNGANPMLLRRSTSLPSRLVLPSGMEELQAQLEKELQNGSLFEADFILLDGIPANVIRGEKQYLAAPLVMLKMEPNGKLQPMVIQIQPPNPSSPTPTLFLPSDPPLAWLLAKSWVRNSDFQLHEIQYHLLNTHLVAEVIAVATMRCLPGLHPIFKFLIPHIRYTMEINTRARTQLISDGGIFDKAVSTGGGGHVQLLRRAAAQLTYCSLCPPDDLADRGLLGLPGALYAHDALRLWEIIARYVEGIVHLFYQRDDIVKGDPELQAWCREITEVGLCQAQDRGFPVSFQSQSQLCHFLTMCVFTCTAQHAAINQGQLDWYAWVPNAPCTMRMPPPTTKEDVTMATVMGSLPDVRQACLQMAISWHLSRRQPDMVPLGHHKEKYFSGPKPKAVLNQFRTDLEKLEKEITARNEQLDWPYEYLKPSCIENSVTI
#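 Purified human 12hLO (150 nM final) in 25 mM Hepes, 0.01% Triton X-100, pH 7.0 was preincubated 15 min at room temperature with compound. Then 40 uM arachidonic acid was added, 30 min. Hydroperoxide was read by Fe-XO absorbance ratio 573/405 nm.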
# Gal4-VP16 FLuc: inhibits Gal4-VP16 luciferase reporter, ROR gamma counter-screen; Drosophila S2 Gal4-VP16 UAS-luciferase, luminescence, 20 h; Potency, µM (titrated, usually from 53.6 µM), inactives show top-dose activity, negative = inhibition, most hits filed as inhibitors; 3.5% of 310,000 active;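 also: Gal4-VP16 expression switched on by copper sulfate through the metallothionein promoter; nearly all actives have a fitted effect of over 50% in size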
# TDP1 cell CPT: DT40-hTDP1 cell growth loss with CPT. chicken DT40 Tdp1-/-;hTDP1 cells + 20 nM CPT, ATP luminescence, 48 h. Potency, µM (doses to about 46.2 µM), for the others: top-dose activity change, negative = growth inhibition, most hits filed as inhibitors. 12% of 420,000 active; also: nearly all actives have a fitted effect of over 55% in size
#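 Chicken DT40 Tdp1-/- cells stably complemented with human TDP1 were seeded at 400 cells/well in medium containing 20 nM camptothecin, exposed to pin-transferred compounds, and grown at 37 °C for at least 48 hr. Viability was read as ATP luminescence.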
# * = called active by the depositor; ? = inconclusive; · = not tested or not shown; ! = not active in a repeat; [ ] = dose if it differs, or a comment. Sampled rows, rich in hits. Any-hit rate of the full collection: about 15%. Calls follow the shape of the dose curve; as a rule, active = well fitted curve in the direction sought with a large enough effect; inconclusive = small, poorly fitted or top-dose-only effect, or another doubt; inactive = no such curve, though single readings can be large; an effect the other way counts as inactive or inconclusive. % is scaled to controls: 0 for no effect and ±100 for the full control effect; potency is read from the fitted curve at half-maximal effect.
SMILES,RORgamma inh,ELG1 repair inh,DT40 TDP1 no CPT,12-LOX inh,Gal4-VP16 FLuc,TDP1 cell CPT
CCOc1cccc2cc(C(=O)/C=C/c3ccc(C)cc3)c(=O)oc12,·,·,·,-19%,·,·
COCCN(Cc1nc2ccccc2c(=O)[nH]1)C(=O)c1oc2ccc(F)cc2c1C,·,·,·,7%,·,·
COc1cccc(C(=O)NCc2coc(-c3cccs3)n2)c1OC,·,·,·,16%,·,·
C/C(=C\C(=O)c1ccc(C)cc1)Nc1ccc(N2CCOCC2)cc1,-3%,-3%,·,·,3%,·
COc1cc(NC(=O)c2nn(C)c(=O)c3ccccc23)cc(OC)c1OC,·,·,·,-15%,·,·
Brc1ccoc1-c1nc(-c2ccccc2)no1,·,·,·,53%,·,·
COc1cccc(Nc2ncc3c(n2)C(C)(C(=O)Nc2ccc(OC)nc2)CC3)c1 (stereo not drawn),·,·,·,-1%[176 µM],·,·
O=C1c2ccccc2C(=O)N1OS(=O)(=O)c1ccc(F)cc1,?,-1%,2.1µM*,?,?,2.6µM*
O=c1c(Cc2ccc(Cl)cc2)c(O)ccn1Cc1cccc(Cl)c1,?,-7%,?,0%,-8%,-11%
N#C/C(=C/c1cccc([N+](=O)[O-])c1)C(=O)Nc1ccccc1O,32%,-1%,?,1%,1%,3.7µM*
CC(C)Cn1c(N)c(C(=O)COC(=O)c2cccnc2Cl)c(=O)n(C)c1=O,32%,-17%,10µM*,6%,-6%,?
COc1ccc(-n2nc(C(=O)N3CCCCC3)c3c4ccccc4n(C)c3c2=O)cc1Cl,·,·,16µM*,-8%,·,4.1µM*
Cc1nc(NCc2c(C)nn(C)c2Cl)sc1-c1ccn(CC2COc3ccccc3O2)n1 (stereo not drawn),·,·,21µM*,?,·,16µM*
CCN1C(=O)COC[C@@H]1[C@H](O)c1ccc(NC(=O)c2ccnc(Cl)c2)cc1,·,·,·,16%[176 µM],·,·
CCN(CC)S(=O)(=O)c1cccc(NC(=O)C(=O)c2c(-c3ccccc3)cc3ccccn23)c1,7.9µM*,16µM*,23µM*,0%,-1%,?
CCOc1ccc(N/C(N)=N/c2nc(CSc3nnc(C)s3)cc(=O)[nH]2)cc1,0%,?,0.58µM*,-4%,0%,0.65µM*
COc1ccc(OC)c(CN2C(=O)c3ccccc3C2c2nnnn2-c2ccc3c(c2)OCCO3)c1 (stereo not drawn),·,·,5.8µM*,-1%,·,6.5µM*
COCCNCc1ccc(Cl)cc1Cl,-3%,?,30%,-4%,-5%,-2%
COc1cc(OC)cc(C(=O)Nc2cc(C)c(O)c(-c3nc4ccccc4o3)c2)c1,·,·,·,25%,·,·
O=C1c2ccccc2C(=O)N1CCC#C/C=C1\c2ccccc2C(=O)N1c1ccccc1,·,·,21µM*,15%,·,?
CCOc1ccc2nc(SCC(=O)NCc3ccc(OC)c(OC)c3)[nH]c2c1,-1%,?,?,10%,-3%,15µM*
O=C(NC(Cc1ccccc1)c1nc2ccccc2[nH]1)c1ccc(Cl)c([N+](=O)[O-])c1 (stereo not drawn),?,?,23µM*,-14%,?,10µM*
Cc1ccccc1Oc1ccc2c(c1)[C@@H]1C[C@H]3[C@@H](C(=O)N1CC2)[C@H](C)ON3C,·,·,23µM*,?,·,16µM*
COc1cc(C2C3=C(CCCC3=O)OC3=C2C(=O)CCC3)ccc1OS(=O)(=O)c1ccc(C)cc1,·,·,·,-18%,·,·
Cc1ccc(-c2nnn(Cc3coc(-c4ccccc4)n3)n2)cc1,·,·,·,-28%,·,·
SMILES,RORgamma inh,ELG1 repair inh,DT40 TDP1 no CPT,12-LOX inh,Gal4-VP16 FLuc,TDP1 cell CPT
CC1=C/C(=N\OS(=O)(=O)c2ccccc2)C(C(C)C)=CC1=O,2.8µM*,?,2.3µM*,·,0.79µM*,1.6µM*
CCn1c(=O)c(=O)[nH]c2cc(C(=O)N3CCC4(CC3)OCCO4)ccc21,·,·,·,29%,·,·
O=C(NCC1CCCO1)c1ccccc1NS(=O)(=O)c1cc([N+](=O)[O-])ccc1Cl (stereo not drawn),·,?,?,-15%,·,15µM*
Cc1cc2ncn(C3CC(=O)N(Cc4ccccc4)C3=O)c2cc1C (stereo not drawn),8%[0.365 µM],-28%,-16%,9%,·,-10%
O=C(O)c1ccc(NC(=S)NC(=O)c2cncc(Br)c2)cc1,?,?,-1%,0%,?,4%
CCCCc1ccc(NC(=O)c2ccc(NS(C)(=O)=O)cc2)cc1,-7%,-3%,?,-3%,-23%,?
O=c1c(Cc2ccc(F)cc2)c(O)ccn1Cc1cccc(Cl)c1,?,?,16µM*,-7%,-22%,?
O=C(NNc1nc(=O)c2cccnc2s1)c1ccccc1O,0.05µM*,15µM*,0.016µM*,6%,-90%,0.0052µM*
O=[N+]([O-])c1ccc(N2CCCC2)nc1N1CCCC1,26%,-1%,?,?,-1%,-6%
Cc1ccc(C(=O)Nc2nc3c(s2)CCCC3)o1,?,?,?,-8%,?,23µM*
COc1cc(C(=S)N2CCN(C(c3ccccc3)c3ccccc3)CC2)cc(OC)c1O,?,-13%,8.2µM*,?,-22%,15µM*
N#Cc1ccc(NC(=S)Nc2ccccc2)cc1,-17%,0%,15µM*,-5%,-2%,?
O=C(Nc1ccc(Cl)c(Cl)c1)Nc1ccc(Br)cc1F,?,?,12µM*,?,13µM*,5.8µM*
CC(C)CCn1c(=O)c2sccc2n2c(CCCC(=O)NCc3ccc(F)cc3)nnc12,·,·,?,-15%,·,18µM*
COc1ccc(C(CNC(=O)COc2cc(C)cc(C)c2)N2CCCCC2)cc1 (stereo not drawn),·,·,?,5%,·,23µM*
CSc1ccc(C2CC(=O)NC3=C2C(=O)CC(C)(C)C3)cc1 (stereo not drawn),·,·,·,0%,·,·
O=C(c1coc(COc2ccc(F)cc2Cl)n1)N1CCCCO1,·,·,·,2%,·,·

# Source: PubChem BioAssay
